# In PubChem BioAssay (NCATS):
# Where “and” joins values, the source holds several entries; their conditions need not be identical. Equal entries are not always repeated. Inconclusive results are not listed. Values without a mark were called inactive. Calls of active or inactive are those of the source. The call rests on the fitted dose curve; in most records, active means well fitted inhibition curve with a large enough effect; inconclusive means small, poorly fitted or top-dose-only effect; inactive means flat fitted curve, though single readings scatter.
# How the values were obtained:
# [1] = Drug repurposing screens with cells derived from glioblastoma tumor samples (AID 1345199); settings: GBM patient neurospheres viability, ATP luminescence, 48 h; further: nearly all actives have a fitted effect of over 40% in size
# How it was run: (§1)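 Primary testing used CD133+ neurospheres from four GBM patients, seven concentrations, 48 h exposure and ATP-based viability; confirmation added three slower-growing patient lines.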
# astro = control astrocytes; assay: as above; settings: viability, ATP luminescence, 48 h; series mostly up to 45.9 µM
# How it was run: as §1
# [2] = at 20 µM (top of the series), tumour line C
# [3] = at 21.2 µM (top of the series), tumour line B
# [4] = at 21.2 µM (top of the series), tumour line D
# [5] = at 21.3 µM (top of the series), tumour line A
# [6] = at 45.9 µM (top of the series), tumour line B
# [7] = at 45.9 µM (top of the series), tumour line D
# [8] = at 46 µM (top of the series), tumour line A
# [9] = at 46.1 µM (top of the series), tumour line C
# On the % scale 0 is the no-effect control and ±100 the full control effect; potency means the concentration at half of the fitted maximal effect.
smiles,measurement,setting,value
NS(=O)(=O)c1cc2c(cc1C(F)(F)F)NC(Cc1ccccc1)NS2(=O)=O (stereo not given),"activity, negative = cell killing",[1]; [2],-4.97%
same,"activity, negative = cell killing",[1]; [3],-2.05%
same,"activity, negative = cell killing",[1]; [4],-0.808%
same,"activity, negative = cell killing",[1]; [5],-15.9%
same,Potency,astro,inactive
CC1(C)S[C@@H]2[C@H](NC(=O)Cc3ccccc3)C(=O)N2[C@H]1C(=O)O (tested in a mixture with another compound),"activity, negative = cell killing",[1]; [6],-3.74%
same,"activity, negative = cell killing",[1]; [7],-13.1%
same,"activity, negative = cell killing",[1]; [8],-22.7%
same,"activity, negative = cell killing",[1]; [9],-9.44%
same,Potency,astro,inactive
COc1ccc(S(=O)(=O)Nc2nnc(CC(C)C)s2)cc1,"activity, negative = cell killing",[1]; [6],-4.51% and -11.1%
same,"activity, negative = cell killing",[1]; [7],-10.6% and 2.66%
same,"activity, negative = cell killing",[1]; [8],-18%
same,"activity, negative = cell killing",[1]; [9],-23.9%
same,Potency,astro,inactive
NC(=O)c1ncn([C@@H]2O[C@H](CO)[C@@H](O)[C@H]2O)c1N,"activity, negative = cell killing",[1]; [6],-9.5%
same,"activity, negative = cell killing",[1]; [7],-4.13%
same,"activity, negative = cell killing",[1]; [8],-19.7%
same,"activity, negative = cell killing",[1]; [9],-3.52%
same,Potency,astro,inactive
CN(N=O)C(=O)N[C@@H]1[C@@H](O)[C@H](O)[C@@H](CO)O[C@@H]1O,"activity, negative = cell killing",[1]; [2],-1.98%
same,"activity, negative = cell killing",[1]; [3],-12%
same,"activity, negative = cell killing",[1]; [4],1.48%
same,"activity, negative = cell killing",[1]; [5],-15.9%
same,Potency,astro,inactive
Cc1cc(O)cc2c1O[C@](C)(CCC[C@H](C)CCC[C@H](C)CCCC(C)C)CC2,"activity, negative = cell killing",[1]; [9],-14.5%
same,Potency,[1]; tumour line A,5.01 µM (active)
same,Potency,[1]; tumour line B,17.8 µM (active)
same,Potency,[1]; tumour line D,35.5 µM (active)
same,Potency,astro,inactive
CN(C)CCCN1c2ccccc2Sc2ccc(Cl)cc21,"activity, negative = cell killing",[1]; [9],-4.19%
same,Potency,[1]; tumour line A,3.98 µM (active)
same,Potency,[1]; tumour line B,15.8 µM (active)
same,Potency,[1]; tumour line D,20 µM (active)
same,Potency,astro,12.6 µM (active)
O=C(O)CC(O)C(=O)O (stereo not given),"activity, negative = cell killing",[1]; [6],-10.7%
same,"activity, negative = cell killing",[1]; [7],-4.49%
same,"activity, negative = cell killing",[1]; [8],-24.7%
same,"activity, negative = cell killing",[1]; [9],-13.6%
same,Potency,astro,inactive
CCCCCCCCCCCCCCCC(=O)NCCO,"activity, negative = cell killing",[1]; [6],0.41%
same,"activity, negative = cell killing",[1]; [7],-8.68%
same,"activity, negative = cell killing",[1]; [8],-19.5%
same,"activity, negative = cell killing",[1]; [9],-10.8%
same,Potency,astro,inactive
O=c1[nH]cnc2c1ncn2[C@@H]1O[C@H](CO)[C@@H](O)[C@H]1O,"activity, negative = cell killing",[1]; [6],9.46%
same,"activity, negative = cell killing",[1]; [7],-5.06%
same,"activity, negative = cell killing",[1]; [8],7.03%
same,"activity, negative = cell killing",[1]; [9],2.71%
same,Potency,astro,inactive
CCCn1cnc2c1c(=O)n(CCCCC(C)=O)c(=O)n2C,"activity, negative = cell killing",[1]; [6],-7.91%
same,"activity, negative = cell killing",[1]; [7],-10.9%
same,"activity, negative = cell killing",[1]; [8],-20.8%
same,"activity, negative = cell killing",[1]; [9],14.2%
same,Potency,astro,inactive
O=C1NC(=O)[C@@]2(CCOc3ccc(F)cc32)N1,"activity, negative = cell killing",[1]; [6],-4.87%
same,"activity, negative = cell killing",[1]; [7],4.44%
same,"activity, negative = cell killing",[1]; [8],-16.6%
same,"activity, negative = cell killing",[1]; [9],-0.68%
same,Potency,astro,inactive
C[C@@H]1CN(c2c(F)c(F)c3c(=O)c(C(=O)O)cn(C4CC4)c3c2F)C[C@H](C)N1,"activity, negative = cell killing",[1]; [6],-1.06%
same,"activity, negative = cell killing",[1]; [7],-13.8%
same,"activity, negative = cell killing",[1]; [8],-28.8%
same,"activity, negative = cell killing",[1]; [9],26.5%
same,Potency,astro,inactive
CCCCN1CCCC[C@H]1C(=O)Nc1c(C)cccc1C,"activity, negative = cell killing",[1]; [6],-6.49%
same,"activity, negative = cell killing",[1]; [7],-12.7%
same,"activity, negative = cell killing",[1]; [8],-27.7%
same,"activity, negative = cell killing",[1]; [9],5.13%
same,Potency,astro,inactive
CCCCC/C(C=O)=C\c1ccccc1,"activity, negative = cell killing",[1]; [6],-2.87%
same,"activity, negative = cell killing",[1]; [7],-16.9%
same,"activity, negative = cell killing",[1]; [8],-24.2%
same,"activity, negative = cell killing",[1]; [9],-7.86%
same,Potency,astro,inactive
N[C@@H](CSCCCO)C(=O)O,"activity, negative = cell killing",[1]; [6],0.365%
same,"activity, negative = cell killing",[1]; [7],-10%
same,"activity, negative = cell killing",[1]; [8],-27%
same,"activity, negative = cell killing",[1]; [9],-8.48%
same,Potency,astro,inactive
NCC(=O)CCC(=O)O,"activity, negative = cell killing",[1]; [6],-16.2%
same,"activity, negative = cell killing",[1]; [7],-11%
same,"activity, negative = cell killing",[1]; [8],-11%
same,"activity, negative = cell killing",[1]; [9],-6.71%
same,Potency,astro,inactive
CN(C)CC[C@@H](c1ccc(Cl)cc1)c1ccccn1,"activity, negative = cell killing",[1]; [6],-9.08%
same,"activity, negative = cell killing",[1]; [7],-26.8%
same,"activity, negative = cell killing",[1]; [9],-11.4%
same,Potency,[1]; tumour line A,14.1 µM (active)
same,Potency,astro,inactive
NC(=O)NC(=O)Cc1ccccc1,"activity, negative = cell killing",[1]; [6],5.96%
same,"activity, negative = cell killing",[1]; [7],3.38%
same,"activity, negative = cell killing",[1]; [8],-32.3%
same,"activity, negative = cell killing",[1]; [9],-5.24%
same,Potency,astro,inactive
CC(C)(C(=O)O)c1ccc(C(O)CCCN2CCC(C(O)(c3ccccc3)c3ccccc3)CC2)cc1 (stereo not given),"activity, negative = cell killing",[1]; [6],0.768%
same,"activity, negative = cell killing",[1]; [7],0.91%
same,"activity, negative = cell killing",[1]; [8],-18.8%
same,"activity, negative = cell killing",[1]; [9],14%
same,Potency,astro,inactive
CO/N=C(\C(=O)N[C@@H]1C(=O)N2C(C(=O)O)=C(CSc3nc(=O)c(O)nn3C)CS[C@H]12)c1csc(N)n1,"activity, negative = cell killing",[1]; [6],-2.24%
same,"activity, negative = cell killing",[1]; [7],-10.7%
same,"activity, negative = cell killing",[1]; [8],-24.8%
same,"activity, negative = cell killing",[1]; [9],-11.4%
same,Potency,astro,inactive
